# Screens (PubChem BioAssay)
# Rows were chosen to be rich in hits. Some 6.9% of all compounds tested hit in one or more screens of this group.
# KB-3-1 cytotox: KB-3-1 parental cell cytotoxicity. KB-3-1 viability, CellTiter-Glo ATP luminescence, 72 h. Potency, µM (doses to about 46.1 µM), actives largely listed as cytotoxic. 400,000 compounds, 1.4% hits. AID 1347075; further: potency means the concentration at half of the fitted maximal effect; on the % scale 0 is the no-effect control and ±100 the full control effect; nearly all actives have a fitted effect of over 60% in size
#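 Using CellTiter-Glo luminescence, growth of non-resistant KB-3-1 adenocarcinoma cells is assessed 72 h after pin-tool compound addition at 37 °C. Normalized responses across the concentration series yield fitted curves.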
# MCF10A rereplic: induces DNA re-replication in MCF 10a normal breast cells; 350,000 compounds, 2.9% hits; Potency, µM (doses to about 46.1 µM), for inactives: at the highest dose activity, positive = re-replication, most hits filed as activators; AID 624296; MCF 10A DNA re-replication, Hoechst nuclear intensity, 48 h; further: potency means the concentration at half of the fitted maximal effect; % of control where 0% means no effect; nearly all actives have a fitted effect of over 50% in size
# KB-V1 cytotox: KB-V1 MDR subline cytotoxicity; KB-V1 MDR cells viability, CellTiter-Glo, 72 h; Potency, µM (series often up to 46.1 µM), hits mostly cytotoxic; 400,000 compounds, 3.4% hits; AID 1347076; further: potency means the concentration at half of the fitted maximal effect; on the % scale 0 is the no-effect control and ±100 the full control effect; nearly all actives have a fitted effect of over 60% in size
#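 Readout: CellTiter-Glo luminescence, 10 min after addition. Cells: KB-V1 MDR subline, 72 h at 37 degrees C with compound. Analysis: corrected, normalized data fitted to concentration-effect curves.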
# S-ASM inh: inhibitors of human secretory acid sphingomyelinase; Potency, µM (series often up to 57.5 µM), for the others: at the highest dose activity change, negative = inhibition, hits mostly inhibitors; 340,000 compounds, 0.006% hits; placental ASM, HMU-PC fluorogenic substrate, 60 min; AID 504937; further: potency means the concentration at half of the fitted maximal effect
# Target sequence (P17405 47-631 limits assumed): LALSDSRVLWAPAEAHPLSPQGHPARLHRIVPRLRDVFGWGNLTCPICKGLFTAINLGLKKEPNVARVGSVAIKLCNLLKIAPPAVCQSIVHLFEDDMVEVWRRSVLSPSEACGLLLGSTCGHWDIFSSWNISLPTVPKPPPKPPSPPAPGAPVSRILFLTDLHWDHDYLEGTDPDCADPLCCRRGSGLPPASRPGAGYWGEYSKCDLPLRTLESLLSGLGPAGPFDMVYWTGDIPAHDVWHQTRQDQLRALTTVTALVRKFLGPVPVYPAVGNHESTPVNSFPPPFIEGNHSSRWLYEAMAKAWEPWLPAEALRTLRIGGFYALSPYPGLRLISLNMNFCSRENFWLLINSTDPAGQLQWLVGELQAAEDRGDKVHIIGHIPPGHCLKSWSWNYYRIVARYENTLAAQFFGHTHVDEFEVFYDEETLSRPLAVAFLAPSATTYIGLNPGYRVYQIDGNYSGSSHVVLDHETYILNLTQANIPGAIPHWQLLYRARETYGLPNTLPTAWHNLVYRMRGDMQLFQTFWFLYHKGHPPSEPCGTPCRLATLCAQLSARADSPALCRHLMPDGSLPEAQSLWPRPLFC
#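 Human placenta-derived ASM preincubated with compound 10 min at room temperature, then reacted with 9 uM (final) fluorogenic HMU-PC substrate for 60 min at 37 C. Stop solution raises pH to 10; fluorescence read at Ex 386/Em 447 nm.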
# Giardia killer: kills Giardia lamblia; Giardia lamblia trophozoite viability; activity change, % at 7.66 µM, hits read low; 340,000 compounds, 0.15% hits; AID 540267; in the data active means activity change below about -80%; inconclusive means between about -30% and that limit;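 further: parasites exposed to compound for two days anaerobically before the ATP read; on the % scale 0 is the no-effect control and ±100 the full control effect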
#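 Trophozoites 100 cells/well + cpd; 48 hrs, 37 deg C, anaerobic. ATPLite 1-Step added, 15-30 min RT, luminescence read (ATP-based viability).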
# SW480 rereplic: DNA re-replication induction in SW480 cells | 340,000 compounds, 1.8% hits | Potency, µM (top dose mostly 46.1 µM), without a hit: at the highest dose re-replication activation, most hits filed as activators | AID 624297 | SW480 DNA re-replication, Hoechst DNA content imaging, 48 h; further: potency means the concentration at half of the fitted maximal effect; % of control where 0% means no effect; nearly all actives have a fitted effect of over 55% in size
#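 Readout is total intensity of Hoechst-stained nuclei, excited at 405 nm and collected at 500-530 nm. Compound treatment lasted 48 hr at 37 C in 5% CO2 before staining.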
# Numbers without * were called inactive; i = inactive; ? = inconclusive; . = not tested or not shown; [ ] = remark or other dose. Unless noted, the call rests on the fitted dose curve; in most records, active means well fitted curve in the direction sought with a large enough effect; inconclusive means small, poorly fitted or top-dose-only effect, or another doubt; inactive means no such curve, though single readings can be large; an effect the other way counts as inactive or inconclusive.
SMILES,KB-3-1 cytotox,MCF10A rereplic,KB-V1 cytotox,S-ASM inh,Giardia killer,SW480 rereplic
COCCCNC(=O)C1CCN(Cc2cc3ccccc3n2Cc2cccc(C)c2)CC1,i,.,i,.,.,.
C=C1C=C(C(F)F)n2ncc(C(=O)Nc3cccc(CC)c3)c2N1,i,.,?,.,.,.
C=CCn1c(=NC(=O)c2ccc(S(=O)(=O)N3CCc4ccccc4C3)cc2)sc2cc(S(N)(=O)=O)ccc21,i,9.2µM*,?,19.3%,-8.9,?
CCOc1ccccc1C1CC(=O)NC(C)=C1C(=O)OC1CCCCCC1 (configuration not stated),i,.,i,.,.,.
CCCOc1cccc(C2c3c(oc4ccc(F)cc4c3=O)C(=O)N2CCCN2CCOCC2)c1 (configuration not stated),i,.,i,.,.,.
CCCC(=O)Nc1ccc(C(=O)N/N=C/c2ccc([N+](=O)[O-])o2)cc1,?,3.26µM*,i,-2.7%,2.7,16.4µM*
Cc1sc2ncnc(Sc3nnnn3-c3ccc(Cl)cc3)c2c1C,?,?,?,-0.9%,0.3,?
CCOc1ccccc1C(=O)Nc1cc(OC)ccc1OC,i,9.1%,14.6µM*,-6.1%,-1.7,1.4%
Cc1ccc2sc(=O)[nH]c2c1,i,3.7%,i,-0.9%,18.2,-9.2%
Cc1cc2c(cc1C)CSC(c1c(O)ccc3ccccc13)SC2,?,18.4µM*,i,-8.9%,-7.7,18.2%
O=C(Nc1nccs1)c1cc2c(s1)-c1ccccc1OC2,?,9.2µM*,i,i,2.1,16.4µM*
O=C(NC(=S)Nc1nc2c(s1)CCCC2)c1ccc(C(=O)c2ccccc2)cc1,23.1µM*,0.8%,4.11µM*,-1.5%,-19.0,1.2%
CCN(CC)S(=O)(=O)c1ccc2oc(C(=O)N3CCc4ccccc4C3)c(C)c2c1,?,19.5%,9.2µM*,-2.1%,-7.2,-2.4%
Cc1nn(C)c(C)c1S(=O)(=O)N(CC(=O)NCCCOC(C)C)c1ccc(C(C)C)cc1,i,-1.3%,4.61µM*,0.7%,-8.3,-0.3%
COc1ccc(CCn2c(=N)c(C(=O)NCc3ccco3)cc3c(=O)n4ccccc4nc32)cc1,i,9.2µM*,23.1µM*,130.0%,13.3,13.9%
CC[n+]1ccc(/C=C/c2ccc(N(C)C)cc2)c2ccccc21,1.16µM*,4.0%,i,?,-29.1,-39.4%
CN1CCCN(C(=O)c2cc(=O)[nH]c3ccccc23)c2nc3ccccc3nc21,i,7.6%,i,14.6%,8.6,-8.8%
CCC(C)NC(=O)COC(=O)c1cc([N+](=O)[O-])ccc1Sc1nc(C)cs1 (configuration not stated),i,?,i,-1.0%,-5.0,5.2%[9.22 µM]
COc1ccc(S(=O)(=O)Nc2c(C(=O)O)[nH]c3ccc(OC)cc23)cc1,i,?,?,20.9%,-6.1,-0.2%
O=C(O)CCC(=O)OCCN(Cc1ccc(Oc2ccc([N+](=O)[O-])cc2)cc1)C(=O)C(Cl)Cl,i,7.6%,23.1µM*,3.3%,17.0,-0.9%
CSc1ccc(CCNC(=O)Cn2ncc3c(=O)oc4ccccc4c32)cc1,i,.,i,.,.,.
Cc1cccc(N2CCN(C(=O)c3ccc4ccccc4c3)CC2C)c1 (configuration not stated),?,?,?,-0.5%,-3.4,10.9%
Cc1cccc(N2CCN(C(=O)CC(NC(=O)c3ccccc3)c3ccccc3)CC2C)c1 (configuration not stated),?,2.2%,3.66µM*,-2.1%,-15.4,-30.0%
O=C1c2ccccc2C(=O)N1CC(=O)N1c2ccccc2Sc2ccccc21,i,-7.1%,i,-2.5%,1.3,-2.2%
Nc1c(Cl)ncnc1N/N=C/c1ccnc2ccccc12,i,13.9%,?,-0.9%,33.0,17.1%
SMILES,KB-3-1 cytotox,MCF10A rereplic,KB-V1 cytotox,S-ASM inh,Giardia killer,SW480 rereplic
CCOc1cc(S(=O)(=O)NCCc2c(C)[nH]c3ccc(C)cc23)ccc1Br,i,.,i,.,.,.
COc1ccccc1N1CCN(S(=O)(=O)c2ccc([N+](=O)[O-])cc2)CC1,i,.,i,.,.,.
COc1ccccc1CNC(=O)c1c(-c2ccccc2)nn(-c2ccccc2)c1C,i,4.8%,?,-3.7%,-13.1,-5.9%
COc1ccc(OC)c(CCNC(=O)c2cnn(-c3ccccc3)c2C2CCN(C(=O)OC(C)(C)C)CC2)c1,i,.,i,.,.,.
COC(=O)Nc1nc(C)c(C(=O)c2ccccc2)s1,?,9.2µM*,7.31µM*,-1.1%,-0.2,14.6µM*
O=C(NCCc1cccs1)C1CC(c2c(Cl)cccc2Cl)=NO1 (configuration not stated),i,1.2%,i,2.3%,-24.1,11.8%
CCCCN(CCCC)C(=O)c1cc(Cl)ccc1[N+](=O)[O-],i,12.7%,23.1µM*,-1.8%,2.6,?
N#Cc1cc2ccccc2nc1SCC(=O)Nc1ccccc1N1CCOCC1,i,-2.4%,4.61µM*,-2.0%,-9.5,-7.9%
Cc1ccc(Nc2ncnc3sc(C)c(C)c23)cc1,i,-2.7%,?,-1.7%,-6.8,-1.4%
CCN(CC)c1ccc(/C=N/N=C(N)N)c(O)c1,?,4.11µM*,?,53.6%,5.1,16.4µM*
COC(=O)c1ccccc1NC(=O)CSc1nc(C)cc(C)n1,i,5.8%,i,-0.7%,18.7,-7.5%
CC(C)(C)CC(C)(C)NC(=S)Nc1ccc(S(=O)(=O)N2CCOCC2)cc1,?,?,i,-10.0%,-14.9,11.8%
C=Cc1ccc(CSc2nc(-c3ccc(C)cc3)nc3c2Cc2c(CO)cnc(C)c2O3)cc1,i,.,i,.,.,.
CCCCCc1cc[n+](CC(=O)c2ccccc2)cc1,i,.,i,.,.,.
CCOC(=O)c1c(C)[nH]c(C)c1S(=O)(=O)N1CCC(C(=O)N2CCN(c3cccc(C)c3)C(C)C2)CC1 (configuration not stated),i,.,i,.,.,.
CC1=C(C#N)C(c2ccccc2)C2=C(N1)c1ccccc1C2=O (configuration not stated),2.06µM*,1.46µM*,3.26µM*,-20.2%,-4.4,8.2µM*
N#Cc1cc([N+](=O)[O-])cnc1Nc1ccccc1,i,0.0%,i,-3.2%,-1.0,-3.4%
Cc1ccc(Cl)cc1NC(=O)CC(O)(C(F)(F)F)C(F)(F)F,?,26.6%,20.6µM*,-7.1%,21.3,18.4µM*
Clc1ccccc1C(c1ccccc1)(c1ccccc1)n1ccnc1,i,14.3µM*,14.6µM*,6.3%,4.0,2.5%
Cc1cc(Cl)c2oc(C(=O)N3CCN(c4ccncc4)CC3)c(C)c2c1,?,5.8µM*,?,-5.3%,18.6,11.6µM*
